Common to all, as to assay: DAPPL (digital affinity profiling via proximity ligation, sequencing); 10 mM Tris-HCl pH 7.5, 50 mM NaCl, 1 mM DTT, 4% glycerol, room temperature, 30 min; GST-TFs on glutathione beads, 16-mer random dsDNA library, 0.1% formaldehyde crosslink after washing; high values mean tight binding
One assay concerns the target T1, FEV (Homo sapiens, UniProt Q99581 1-238).
T1 sequence: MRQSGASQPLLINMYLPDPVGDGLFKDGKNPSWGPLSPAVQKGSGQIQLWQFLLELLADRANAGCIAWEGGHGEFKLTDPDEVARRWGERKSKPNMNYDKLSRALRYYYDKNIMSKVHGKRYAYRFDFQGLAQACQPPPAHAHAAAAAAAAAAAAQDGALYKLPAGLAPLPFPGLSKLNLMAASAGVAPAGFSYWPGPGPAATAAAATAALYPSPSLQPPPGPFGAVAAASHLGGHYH
To be noted: protein: recombinant; tags: N-terminal GST; dsDNA, one strand shown. The method, boiled down: (§1)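 Binding signal is each hexamer's read frequency for a factor divided by its frequency in the tag-only sample. The factors were GST-fused human transcription factors from yeast, captured on glutathione beads, DNA-barcoded and pooled with that sample. Pools were incubated with 200 nmole of a random double-stranded 16-mer DNA library in Tris/NaCl/DTT/glycerol buffer at room temperature for 30 min, then washed, crosslinked with 0.1% formaldehyde, proximity-ligated with BsaI/T4 ligase (1 h, 37 °C), PCR-amplified and sequenced on an Illumina NextSeq500.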

A further assay addresses ETV5 (Homo sapiens, UniProt P41161 1-510). To be noted: protein: recombinant; tags: N-terminal GST; dsDNA, one strand shown. A digest of the protocol: as §1
The next assay addresses HSF1 (Homo sapiens, UniProt Q00613 1-529). To be noted: protein: recombinant; tags: N-terminal GST; chain copies: 3; dsDNA, one strand shown. The method, boiled down: as §1
The next assay deals with T2, SPIC (Homo sapiens, UniProt Q8N5J4 1-248).
T2 sequence: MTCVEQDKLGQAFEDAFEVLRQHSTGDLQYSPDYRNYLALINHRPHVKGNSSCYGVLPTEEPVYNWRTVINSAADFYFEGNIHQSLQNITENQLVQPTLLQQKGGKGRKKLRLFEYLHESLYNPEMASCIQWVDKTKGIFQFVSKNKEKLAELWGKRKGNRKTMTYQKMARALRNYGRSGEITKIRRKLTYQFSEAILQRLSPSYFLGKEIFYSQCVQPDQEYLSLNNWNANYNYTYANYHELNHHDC
To be noted: protein: recombinant; tags: N-terminal GST; dsDNA, one strand shown. The method, boiled down: as §1

In the next assay the target is ELF4 (Homo sapiens, UniProt Q99607 1-663). To be noted: protein: recombinant; tags: N-terminal GST; dsDNA, one strand shown. The method, boiled down: as §1
ELF4, sequence (Q99607 whole entry): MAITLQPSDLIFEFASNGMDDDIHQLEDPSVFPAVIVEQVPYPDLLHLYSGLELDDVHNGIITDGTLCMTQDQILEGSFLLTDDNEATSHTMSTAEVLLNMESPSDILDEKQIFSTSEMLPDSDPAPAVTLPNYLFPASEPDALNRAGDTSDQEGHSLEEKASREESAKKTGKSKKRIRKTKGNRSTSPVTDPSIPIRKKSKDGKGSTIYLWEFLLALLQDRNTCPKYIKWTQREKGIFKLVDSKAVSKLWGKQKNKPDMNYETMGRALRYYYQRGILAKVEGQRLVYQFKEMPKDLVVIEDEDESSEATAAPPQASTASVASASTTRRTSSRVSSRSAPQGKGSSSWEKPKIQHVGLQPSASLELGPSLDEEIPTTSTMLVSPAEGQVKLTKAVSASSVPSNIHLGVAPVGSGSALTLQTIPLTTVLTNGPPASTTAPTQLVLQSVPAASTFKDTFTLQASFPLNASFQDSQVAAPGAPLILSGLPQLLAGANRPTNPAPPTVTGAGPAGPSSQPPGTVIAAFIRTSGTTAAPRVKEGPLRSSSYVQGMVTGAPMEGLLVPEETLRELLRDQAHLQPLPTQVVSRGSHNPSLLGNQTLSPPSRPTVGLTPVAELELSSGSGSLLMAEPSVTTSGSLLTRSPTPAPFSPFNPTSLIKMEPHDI
Another assay addresses T3, ELK4 (Homo sapiens, UniProt P28324-2 1-405).
T3 sequence: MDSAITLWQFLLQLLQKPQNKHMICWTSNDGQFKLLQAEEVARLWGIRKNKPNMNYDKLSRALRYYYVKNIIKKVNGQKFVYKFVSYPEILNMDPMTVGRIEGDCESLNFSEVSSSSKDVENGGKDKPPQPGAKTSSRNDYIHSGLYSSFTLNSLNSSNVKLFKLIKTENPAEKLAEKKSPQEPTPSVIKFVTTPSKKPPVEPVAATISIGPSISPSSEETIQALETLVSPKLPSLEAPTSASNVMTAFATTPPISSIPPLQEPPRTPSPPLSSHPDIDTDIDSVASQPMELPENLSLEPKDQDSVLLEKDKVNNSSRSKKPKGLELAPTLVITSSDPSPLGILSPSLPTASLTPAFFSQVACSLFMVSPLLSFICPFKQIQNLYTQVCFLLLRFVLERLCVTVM
To be noted: protein: recombinant; tags: N-terminal GST; dsDNA, one strand shown. A digest of the protocol: as §1

In another assay the target is T4, ETV2 (Homo sapiens, UniProt O00321 1-342).
T4 sequence: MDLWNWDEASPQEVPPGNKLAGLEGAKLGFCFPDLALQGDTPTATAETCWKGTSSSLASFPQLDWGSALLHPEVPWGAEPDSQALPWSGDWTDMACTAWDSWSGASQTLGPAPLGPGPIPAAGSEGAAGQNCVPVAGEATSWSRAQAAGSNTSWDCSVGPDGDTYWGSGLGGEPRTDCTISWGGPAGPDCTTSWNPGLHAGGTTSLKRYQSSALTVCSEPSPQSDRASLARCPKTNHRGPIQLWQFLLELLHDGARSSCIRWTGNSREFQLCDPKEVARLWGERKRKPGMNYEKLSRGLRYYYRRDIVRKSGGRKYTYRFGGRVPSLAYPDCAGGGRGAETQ
To be noted: protein: recombinant; tags: N-terminal GST; dsDNA, one strand shown. A digest of the protocol: as §1

A further assay addresses T5, ELF3 (Homo sapiens, UniProt P78545 1-371).
T5 sequence: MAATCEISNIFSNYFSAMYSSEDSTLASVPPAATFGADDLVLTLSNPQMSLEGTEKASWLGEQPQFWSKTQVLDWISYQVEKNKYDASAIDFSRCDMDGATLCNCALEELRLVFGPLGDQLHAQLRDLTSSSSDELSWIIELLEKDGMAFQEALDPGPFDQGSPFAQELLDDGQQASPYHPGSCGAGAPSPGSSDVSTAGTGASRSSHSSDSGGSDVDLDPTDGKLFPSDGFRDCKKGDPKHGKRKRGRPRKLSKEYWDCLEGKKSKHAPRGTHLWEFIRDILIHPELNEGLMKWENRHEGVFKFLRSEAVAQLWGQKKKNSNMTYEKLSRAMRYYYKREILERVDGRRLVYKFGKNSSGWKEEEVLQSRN
To be noted: protein: recombinant; tags: N-terminal GST; dsDNA, one strand shown. The method, boiled down:
as §1

A further assay addresses CRX (Homo sapiens, UniProt O43186 1-299). To be noted: protein: recombinant; tags: N-terminal GST; dsDNA, one strand shown. A digest of the protocol: as §1
The target in the next assay is ETV1 (Homo sapiens, UniProt P50549 1-477). To be noted: protein: recombinant; tags: N-terminal GST; dsDNA, one strand shown. The method, boiled down:
as §1

In another assay the target is T6, ERF (Homo sapiens, UniProt P50548 1-548).
T6 sequence: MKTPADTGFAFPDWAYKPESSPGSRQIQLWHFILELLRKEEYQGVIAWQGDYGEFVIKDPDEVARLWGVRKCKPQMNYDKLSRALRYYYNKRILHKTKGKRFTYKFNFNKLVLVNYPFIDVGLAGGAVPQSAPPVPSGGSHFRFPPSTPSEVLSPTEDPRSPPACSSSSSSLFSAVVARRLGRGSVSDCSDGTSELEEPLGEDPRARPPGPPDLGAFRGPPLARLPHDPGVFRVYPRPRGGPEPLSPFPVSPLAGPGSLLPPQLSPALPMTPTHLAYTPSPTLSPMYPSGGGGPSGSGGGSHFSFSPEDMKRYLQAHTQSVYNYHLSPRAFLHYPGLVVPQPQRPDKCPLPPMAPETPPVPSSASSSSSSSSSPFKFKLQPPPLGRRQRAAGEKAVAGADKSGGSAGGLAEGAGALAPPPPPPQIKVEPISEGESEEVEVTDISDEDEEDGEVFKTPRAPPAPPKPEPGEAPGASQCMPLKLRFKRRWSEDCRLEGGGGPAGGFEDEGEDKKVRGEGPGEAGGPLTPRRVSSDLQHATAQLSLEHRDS
To be noted: protein: recombinant; tags: N-terminal GST; dsDNA, one strand shown. The method, boiled down: as §1

The target of another assay is T7, ETV3L (Homo sapiens, UniProt Q6ZN32 1-361).
T7 sequence: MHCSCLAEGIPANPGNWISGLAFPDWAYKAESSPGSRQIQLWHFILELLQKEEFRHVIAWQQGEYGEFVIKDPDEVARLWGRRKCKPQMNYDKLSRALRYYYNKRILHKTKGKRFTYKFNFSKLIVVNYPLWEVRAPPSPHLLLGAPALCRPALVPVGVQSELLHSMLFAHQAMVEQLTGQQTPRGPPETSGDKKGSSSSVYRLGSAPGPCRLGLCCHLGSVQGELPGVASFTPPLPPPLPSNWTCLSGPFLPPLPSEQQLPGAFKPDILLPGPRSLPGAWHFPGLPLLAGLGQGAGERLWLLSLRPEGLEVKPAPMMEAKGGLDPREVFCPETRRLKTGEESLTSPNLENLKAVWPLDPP
To be noted: protein: recombinant; tags: N-terminal GST; dsDNA, one strand shown. A digest of the protocol:
as §1

In the next assay the target is T8, ETS2 (Homo sapiens, UniProt P15036 1-469).
T8 sequence: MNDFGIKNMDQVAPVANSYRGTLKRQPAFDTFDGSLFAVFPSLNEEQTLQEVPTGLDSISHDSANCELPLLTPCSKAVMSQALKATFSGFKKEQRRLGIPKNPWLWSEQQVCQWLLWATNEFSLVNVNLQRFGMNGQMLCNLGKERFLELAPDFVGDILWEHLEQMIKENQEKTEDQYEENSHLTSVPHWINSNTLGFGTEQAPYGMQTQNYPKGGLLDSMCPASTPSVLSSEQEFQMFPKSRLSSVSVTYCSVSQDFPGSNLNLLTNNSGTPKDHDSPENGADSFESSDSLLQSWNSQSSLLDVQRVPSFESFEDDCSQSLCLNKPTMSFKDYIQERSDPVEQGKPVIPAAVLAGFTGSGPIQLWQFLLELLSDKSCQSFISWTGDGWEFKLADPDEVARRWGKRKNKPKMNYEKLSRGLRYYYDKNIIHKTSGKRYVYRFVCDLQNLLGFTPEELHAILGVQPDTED
To be noted: protein: recombinant; tags: N-terminal GST; dsDNA, one strand shown. The method, boiled down:
as §1

In another assay the target is T9, SPDEF (Homo sapiens, UniProt O95238 1-335).
T9 sequence: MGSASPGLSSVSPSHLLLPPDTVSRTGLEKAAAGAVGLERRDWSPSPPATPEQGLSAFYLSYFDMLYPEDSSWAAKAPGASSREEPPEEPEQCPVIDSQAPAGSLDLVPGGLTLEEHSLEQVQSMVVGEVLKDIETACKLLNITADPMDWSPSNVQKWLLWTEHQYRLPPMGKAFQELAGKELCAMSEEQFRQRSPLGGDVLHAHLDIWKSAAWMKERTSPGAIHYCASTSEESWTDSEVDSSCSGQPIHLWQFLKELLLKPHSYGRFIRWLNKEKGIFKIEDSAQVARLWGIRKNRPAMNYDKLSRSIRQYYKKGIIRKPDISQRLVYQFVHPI
To be noted: protein: recombinant; tags: N-terminal GST; dsDNA, one strand shown. A digest of the protocol:
as §1

In the next assay the target is T10, ETV7 (Homo sapiens, UniProt Q9Y603 1-341).
T10 sequence: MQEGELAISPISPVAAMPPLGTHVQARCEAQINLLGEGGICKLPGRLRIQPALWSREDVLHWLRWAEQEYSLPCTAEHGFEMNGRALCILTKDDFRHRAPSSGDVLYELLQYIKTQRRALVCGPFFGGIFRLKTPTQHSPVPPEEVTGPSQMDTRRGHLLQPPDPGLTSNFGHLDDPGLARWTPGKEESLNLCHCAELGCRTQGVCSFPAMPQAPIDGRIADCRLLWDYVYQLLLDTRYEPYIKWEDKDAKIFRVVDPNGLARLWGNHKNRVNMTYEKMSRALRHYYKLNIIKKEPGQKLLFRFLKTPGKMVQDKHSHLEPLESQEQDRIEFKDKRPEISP
To be noted: protein: recombinant; tags: N-terminal GST; dsDNA, one strand shown. The method, boiled down: as §1

Another assay deals with T11, ELF5 (Homo sapiens, UniProt Q9UKW6-2 1-255).
T11 sequence: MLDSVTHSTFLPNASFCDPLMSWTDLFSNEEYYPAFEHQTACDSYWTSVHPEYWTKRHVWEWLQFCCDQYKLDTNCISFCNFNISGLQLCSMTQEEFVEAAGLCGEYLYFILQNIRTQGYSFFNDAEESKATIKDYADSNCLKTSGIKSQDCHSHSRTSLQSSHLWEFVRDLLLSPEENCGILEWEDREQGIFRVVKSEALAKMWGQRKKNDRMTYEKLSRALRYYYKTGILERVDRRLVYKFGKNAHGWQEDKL
To be noted: protein: recombinant; tags: N-terminal GST; dsDNA, one strand shown. A digest of the protocol:
as §1

Another assay concerns the target T12, ETV3 (Homo sapiens, UniProt P41162-2 1-143).
T12 sequence: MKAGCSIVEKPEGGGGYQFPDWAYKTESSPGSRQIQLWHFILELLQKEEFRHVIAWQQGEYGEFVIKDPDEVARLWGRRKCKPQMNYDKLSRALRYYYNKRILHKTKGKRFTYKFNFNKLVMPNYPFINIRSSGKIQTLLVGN
To be noted: protein: recombinant; tags: N-terminal GST; dsDNA, one strand shown. The method, boiled down: as §1

A further assay concerns the target ETV6 (Homo sapiens, UniProt P41212 1-452). To be noted: protein: recombinant; tags: N-terminal GST; dsDNA, one strand shown. The method, boiled down: as §1

CRX, sequence (O43186 whole entry): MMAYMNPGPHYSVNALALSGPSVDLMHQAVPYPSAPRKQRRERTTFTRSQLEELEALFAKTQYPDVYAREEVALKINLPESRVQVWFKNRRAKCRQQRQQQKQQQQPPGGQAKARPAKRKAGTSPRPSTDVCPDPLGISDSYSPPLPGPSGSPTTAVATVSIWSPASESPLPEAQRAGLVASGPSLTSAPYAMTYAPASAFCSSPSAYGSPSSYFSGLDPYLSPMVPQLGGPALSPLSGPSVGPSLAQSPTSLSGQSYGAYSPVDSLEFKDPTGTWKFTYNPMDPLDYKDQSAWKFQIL
ETV1, sequence (P50549 whole entry): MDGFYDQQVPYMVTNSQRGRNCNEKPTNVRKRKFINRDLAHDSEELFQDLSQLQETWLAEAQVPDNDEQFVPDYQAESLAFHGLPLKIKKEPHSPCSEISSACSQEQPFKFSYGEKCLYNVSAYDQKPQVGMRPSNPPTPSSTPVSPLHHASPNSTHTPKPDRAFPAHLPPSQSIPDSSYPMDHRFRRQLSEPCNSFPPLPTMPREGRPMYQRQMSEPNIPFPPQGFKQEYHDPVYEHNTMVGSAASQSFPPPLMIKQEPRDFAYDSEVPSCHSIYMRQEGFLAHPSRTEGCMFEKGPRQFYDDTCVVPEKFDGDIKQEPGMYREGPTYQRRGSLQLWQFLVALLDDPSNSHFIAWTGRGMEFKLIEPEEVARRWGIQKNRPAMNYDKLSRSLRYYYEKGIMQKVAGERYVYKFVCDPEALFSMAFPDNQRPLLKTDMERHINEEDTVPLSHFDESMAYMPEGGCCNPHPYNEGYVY
HSF1, sequence (Q00613 whole entry): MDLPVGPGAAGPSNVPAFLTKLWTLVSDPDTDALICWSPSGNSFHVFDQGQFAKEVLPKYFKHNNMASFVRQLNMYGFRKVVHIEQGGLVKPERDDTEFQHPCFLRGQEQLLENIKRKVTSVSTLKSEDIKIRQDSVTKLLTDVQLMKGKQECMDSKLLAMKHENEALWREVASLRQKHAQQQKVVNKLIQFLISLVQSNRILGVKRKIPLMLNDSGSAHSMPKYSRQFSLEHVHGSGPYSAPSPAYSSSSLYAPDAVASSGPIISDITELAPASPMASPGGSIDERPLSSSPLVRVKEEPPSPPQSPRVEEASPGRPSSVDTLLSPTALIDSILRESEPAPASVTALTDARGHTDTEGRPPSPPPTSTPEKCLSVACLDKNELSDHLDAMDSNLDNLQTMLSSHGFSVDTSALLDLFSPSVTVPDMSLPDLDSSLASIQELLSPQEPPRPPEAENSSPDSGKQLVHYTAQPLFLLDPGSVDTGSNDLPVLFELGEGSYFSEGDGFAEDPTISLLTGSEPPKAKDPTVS
ETV6, sequence (P41212 whole entry): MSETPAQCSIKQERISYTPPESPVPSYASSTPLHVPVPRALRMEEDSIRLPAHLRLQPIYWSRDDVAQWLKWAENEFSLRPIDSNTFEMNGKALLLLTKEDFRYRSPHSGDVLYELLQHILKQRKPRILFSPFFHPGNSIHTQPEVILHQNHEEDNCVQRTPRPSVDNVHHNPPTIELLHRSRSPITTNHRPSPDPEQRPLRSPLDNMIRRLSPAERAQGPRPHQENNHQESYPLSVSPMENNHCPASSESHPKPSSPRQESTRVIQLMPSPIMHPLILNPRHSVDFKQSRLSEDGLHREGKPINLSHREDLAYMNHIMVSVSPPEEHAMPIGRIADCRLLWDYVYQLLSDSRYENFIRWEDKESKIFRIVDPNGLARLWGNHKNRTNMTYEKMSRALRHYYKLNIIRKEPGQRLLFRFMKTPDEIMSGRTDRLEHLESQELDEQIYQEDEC
ETV5, sequence (P41161 whole entry): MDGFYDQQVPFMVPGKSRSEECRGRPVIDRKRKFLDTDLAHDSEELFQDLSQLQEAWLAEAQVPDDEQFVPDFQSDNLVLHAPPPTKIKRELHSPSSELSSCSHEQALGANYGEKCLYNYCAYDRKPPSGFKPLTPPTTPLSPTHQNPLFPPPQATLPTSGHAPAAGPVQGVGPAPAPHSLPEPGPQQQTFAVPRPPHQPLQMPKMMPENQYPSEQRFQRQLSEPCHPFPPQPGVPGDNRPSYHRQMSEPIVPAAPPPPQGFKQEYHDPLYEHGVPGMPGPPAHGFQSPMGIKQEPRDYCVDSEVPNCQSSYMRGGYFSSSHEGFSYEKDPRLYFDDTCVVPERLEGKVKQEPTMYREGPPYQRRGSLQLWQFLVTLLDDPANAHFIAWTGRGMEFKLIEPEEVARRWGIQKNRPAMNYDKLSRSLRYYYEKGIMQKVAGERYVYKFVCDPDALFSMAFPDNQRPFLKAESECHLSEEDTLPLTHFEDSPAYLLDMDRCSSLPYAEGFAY

Take ATCTAT: the binding signal was 1.08 fold enrichment (6-mer frequency, TF over GST control) with FEV; 1.15 fold enrichment (6-mer frequency, TF over GST control) with ETV5; 1.32 fold enrichment (6-mer frequency, TF over GST control) with HSF1; 1.27 fold enrichment (6-mer frequency, TF over GST control) with SPIC; 1.21 fold enrichment (6-mer frequency, TF over GST control) in the assay with ELF4; 1.18 fold enrichment (6-mer frequency, TF over GST control) with ELK4. Further, the binding signal in the assay with ETV2 is 1.13 fold enrichment (6-mer frequency, TF over GST control); in the assay with ELF3 it was 1.23 fold enrichment (6-mer frequency, TF over GST control); in the assay with CRX, 1.42 fold enrichment (6-mer frequency, TF over GST control); with ETV1, 1.16 fold enrichment (6-mer frequency, TF over GST control); with ERF, 1.12 fold enrichment (6-mer frequency, TF over GST control); in the assay with ETV3L it was 1.07 fold enrichment (6-mer frequency, TF over GST control). The binding signal is 1.15 fold enrichment (6-mer frequency, TF over GST control) with ETS2; 1.17 fold enrichment (6-mer frequency, TF over GST control) with SPDEF; 1.18 fold enrichment (6-mer frequency, TF over GST control) in the assay with ETV7; 1.05 fold enrichment (6-mer frequency, TF over GST control) with ELF5; 1.12 fold enrichment (6-mer frequency, TF over GST control) in the assay with ETV3; 1.14 fold enrichment (6-mer frequency, TF over GST control) with ETV6.
